# Rows were chosen to be rich in hits. Some 4.7% of all compounds tested hit in one or more screens of this group.
# tim10-1 inh: inhibits growth of tim10-1 mutant yeast; S. cerevisiae tim10-1 ts strain growth, BacTiter-Glo, 24 h; inhibition, % at 20 µM; 2.2% of 330,000 active; AID 463190;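 active means inhibition of at least 40%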;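 further: mutant grown at 25 °C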
# SKKanGAS inh: blocks kanamycin growth of S. pyogenes SKKanGAS strain; BacTiter-Glo, 6 h; 1.3% of 300,000 active; inhibition, % at 7.5 µM;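 active means mean replicate score, as percent of positive control median, at least 50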;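 further: strain carries kanamycin resistance gene driven by streptokinase promoter and grows in 40 µg/ml kanamycin; loss of luminescence reflects streptokinase promoter inhibition or plain growth inhibition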
# ATG4B inh: ATG4B (human) cysteine protease inhibition | inhibition, % at 8.33 µM | 0.51% of 340,000 active | Q9Y4P1 | ATG4B cleavage of LC3-PLA2, NBD-HPC fluorescence, 1 h; in the data active means inhibition above about 40%
# Target sequence (Q9Y4P1 whole entry, looked up): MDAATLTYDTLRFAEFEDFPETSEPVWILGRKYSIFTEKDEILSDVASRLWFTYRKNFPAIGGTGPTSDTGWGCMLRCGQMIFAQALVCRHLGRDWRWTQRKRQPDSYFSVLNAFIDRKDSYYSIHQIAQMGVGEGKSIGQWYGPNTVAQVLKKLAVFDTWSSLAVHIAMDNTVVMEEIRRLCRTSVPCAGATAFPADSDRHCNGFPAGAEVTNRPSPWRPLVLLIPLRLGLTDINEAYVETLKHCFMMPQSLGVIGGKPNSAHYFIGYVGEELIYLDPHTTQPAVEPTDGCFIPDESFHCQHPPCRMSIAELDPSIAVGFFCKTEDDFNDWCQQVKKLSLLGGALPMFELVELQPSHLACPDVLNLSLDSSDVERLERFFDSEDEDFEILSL
# PfHsp90 yeast 2: reduces growth (ATP signal) of yeast expressing P. falciparum Hsp90; inhibition, % at 9.4 µM; 0.32% of 310,000 active; S. cerevisiae expressing PfHsp90, BacTiter-Glo ATP, 48 h; yeast lacking PDR1 and PDR3 efflux regulators;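 active means every replicate shows inhibition above about 80%, whatever the replicate mean, limit read from the data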
# tim23-1 inh: tim23-1 yeast growth inhibition. S. cerevisiae tim23-1 growth, BacTiter-Glo luminescence, 24 h. inhibition, % at 20 µM. 1.3% of 330,000 active;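 active means growth inhibition of the mutant yeast at or above 50%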;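 further: temperature-sensitive mutant grown at 25 °C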
# TIM10 inh: growth inhibitors of TIM10 yeast strain; S. cerevisiae TIM10 strain growth, BacTiter-Glo luminescence, 24 h; inhibition, % at 10 µM; 1.4% of 330,000 active; AID 463195;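 active means inhibition of 40% or more at the single tested concentration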;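 further: wild-type TIM10 isogenic control strain grown at permissive 25 °C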
# A number is an active result; i = inactive; nt = no result shown.
SMILES,tim10-1 inh,SKKanGAS inh,ATG4B inh,PfHsp90 yeast 2,tim23-1 inh,TIM10 inh
CCN1CCN(c2oc(COc3ccc(-c4ccccc4)cc3)nc2C#N)CC1,i,i,i,i,i,i
O=C(COc1ccccc1)Nc1nnc(-c2ccccc2)o1,i,i,i,i,i,i
CCc1nc2ccccc2n1CC(O)COc1ccc(NC(C)=O)cc1 (stereo not given),i,i,i,i,i,i
CCOC(=O)c1c(C)c(/C=N/Nc2ccccc2)n(C)c1C,nt,nt,i,nt,nt,nt
COc1ccc(/C=C/C(=O)NC(=S)NNC(=O)c2cccs2)cc1OC,i,73.0,i,i,i,i
COc1ccc(S(=O)(=O)Nc2cc3c4c(oc3c3ccccc23)CC(C)(C)CC4=O)cc1,i,52.5,i,nt,i,i
CCc1nnc(NC(=O)c2csc3c2CCC(C)C3)s1 (stereo not given),i,i,nt,nt,i,i
COc1cc(NC(=O)c2cc3nc(-c4ccccc4)cc(-c4ccccc4)n3n2)cc(OC)c1OC,i,54,i,i,i,i
CC(C)OC(=O)NCCOC(=O)Nc1cccc(Cl)c1,i,i,i,i,i,i
O=C(NC(=S)Nc1cc([N+](=O)[O-])ccc1O)c1ccc2c(c1)OCO2,i,79,i,i,i,i
CC1CCCCC1NC(=O)CSc1nnc(CNC(=O)c2ccccc2)n1C (stereo not given),i,i,i,i,i,i
Nc1ccc(-c2nc3nc(N)nc(N)c3nc2-c2ccc(N)cc2)cc1,i,62,i,i,i,i
Cc1cc(C)n(-c2nc(NCCN(C)C)c3c4c(sc3n2)COC(C)(C)C4)n1,i,i,i,nt,i,i
C(=NN=C1c2ccccc2-c2ccccc21)c1c[nH]c2ccccc12,nt,nt,i,130.6,nt,nt
O=C(CCSc1ccc(Cl)c(Cl)c1)NC12CC3CC(CC(C3)C1)C2,i,65,i,i,i,i
CCOC(=O)c1ccc(NC(=O)CC2S/C(=N/N=C/c3c[nH]c4ccccc34)NC2=O)cc1 (stereo not given),i,65.1,i,i,i,i
NC(=S)Nc1cc(Cl)cc(Cl)c1,i,i,i,nt,i,i
COc1ccc(NC(=O)CN(C)C(=O)CN2C(=O)NC3(CCCCC3)C2=O)cc1,i,nt,i,i,i,i
Cc1cccc(/C=C2\Sc3ccc(C(=O)N4CCC(C)CC4)cc3N(C)C2=O)c1,i,76.1,i,i,i,i
O=C(COC(=O)c1ccc(O)cc1O)c1ccc2c(c1)OCO2,i,51.7,i,i,i,i
c1ccc(-c2cc(-c3ccncc3)nc3ccc4ccccc4c23)cc1,i,100,i,i,i,i
COc1ccc(N=Nc2ccc(O)c3ncccc23)cc1,i,70,i,104,i,i
COc1cc(/C=C2\C(=N)N3N=C(S(C)(=O)=O)SC3=NC2=O)cc(OC)c1OCCOc1ccccc1C,i,i,77.2,i,i,i
COC(=O)c1cc(-c2cccc(OC)c2)c2c(=O)[nH]c(=O)n(C)c2n1,i,62.3,i,i,i,i
Oc1cc(-c2ccc(N3CCCCC3)nc2)cc2cccnc12,i,nt,i,110.6,i,i
SMILES,tim10-1 inh,SKKanGAS inh,ATG4B inh,PfHsp90 yeast 2,tim23-1 inh,TIM10 inh
Cc1ccc2nc(NC(=O)c3ccc(NS(=O)(=O)c4cccs4)cc3)sc2c1,i,61.6,i,i,i,i
COC(=O)c1sccc1-c1ccc(C(=O)Nc2cccnc2)o1,i,i,i,i,i,i
CC(C)c1ccc(NC(=O)C(=O)C2C(=O)Nc3ccccc32)cc1 (stereo not given),i,i,i,i,i,i
O=c1oc2ccc(Br)cc2cc1-c1nc2ccccc2o1,i,i,i,i,i,i
CCN(CC)CCCNC(=O)c1cn(CC)c2ccc(S(=O)(=O)N(C)C3CCCCC3)cc2c1=O,i,i,i,i,i,i
O=C(Nc1nnc(SCCC2OCCO2)s1)C1CC(=O)N(c2ccc(F)cc2)C1 (stereo not given),i,54,i,i,i,i
O=C(c1ccc([N+](=O)[O-])cc1)N(Cc1ccccc1)c1ccccn1,i,i,i,i,i,i
C[C@]12CC[C@@H]3c4ccc(O)cc4CC[C@H]3[C@@H]1CC[C@@H]2OC(=O)CCC1CCCC1,i,111.4,i,i,i,i
O=C(CSc1nc(-c2ccc(F)cc2)nc2ccc(F)cc12)Nc1cccc(C(=O)O)c1,i,68,i,i,i,i
CCCC[n+]1ccn(C2=C([O-])c3ccccc3C(=O)/C2=N\S(=O)(=O)c2ccc(Cl)cc2)c1,i,61,i,i,i,i
O=C(Nc1nnc(-c2ccc3c(c2)CCCC3)o1)c1c(F)cccc1F,i,95,i,i,i,i
O=C1c2ccccc2C2=Nc3ccccc3SC(c3ccc(Cl)cc3)C12 (stereo not given),i,78,i,i,i,i
Cc1cc(/C=C2\C(=N)N3N=C(S(C)(=O)=O)SC3=NC2=O)c(C)n1Cc1ccccc1,i,53.6,i,i,i,i
Cc1ccc(C)n1-c1ccc(C(=O)O)cc1,i,i,nt,nt,i,i
COc1cccc2sc(N(CCN(C)C)C(=O)/C=C/c3cccs3)nc12,i,i,i,i,i,i
O=C(Nc1ccc(Nc2ccncc2)cc1)c1ccc(Nc2ccnc3ccc([N+](=O)[O-])cc23)cc1[N+](=O)[O-],nt,54,i,i,nt,nt
NC1=NC[C@H](CC2CCCCC2)N1CCc1cc(C(F)(F)F)cc(C(F)(F)F)c1,i,i,i,i,i,i
O=C1OC(N2CCN(C(=O)C3CCCO3)CC2)c2ccccc21 (stereo not given),i,i,i,i,i,i
C/C(N)=C(/C#N)C(=O)CSc1nc2cc(Cl)ccc2c(=O)n1Cc1ccco1,i,60.6,i,nt,i,i
CCOc1cc(C)cc2oc(=O)cc(-c3ccccc3)c12,i,i,i,i,i,i
Cc1ccc(/C(N)=N/OC(=O)Cc2cccs2)cc1,i,i,i,i,i,i
Cc1cc(C)c2c(N=NN3CCCCC3)[nH]nc2n1,i,i,i,110,i,i
Cc1cccc(OCC(=O)Nc2ccccc2N2CCCCC2)c1C,i,70.4,i,i,i,i
O=C(Nc1nnc(-c2ccc(Cl)cc2)o1)C1=COCCO1,i,i,i,i,i,i
Cc1onc(-c2ccccc2)c1C(=O)NNC(=S)NC(=O)/C=C/c1cccs1,i,95.4,i,i,i,i
Cc1cccc2sc(NNC(=O)c3ccc(S(=O)(=O)N4CC(C)CC(C)C4)cc3)nc12 (stereo not given),i,92,i,i,i,i
O=C(O)c1ccc(N/N=C/c2ccc(OC(=O)c3cccc(Cl)c3)cc2)cc1,i,57,i,i,i,i
O=C(c1ccc(Cl)cc1Cl)c1ncc(C(F)(F)F)cc1Cl,i,i,i,nt,i,i
COC(=O)Cn1cnc2c(oc3ccccc32)c1=O,i,i,i,i,i,i

# High-throughput results from PubChem.
